# Test results as given in PMC4336329 (PLoS ONE, 2015).
# Among all 310,000 compounds or so, about 14,000 (4.5%) showed an effect of 50% or more. Effects have a minus sign here. The entries come from a sample that favours strong results as a whole.
# Target: human ether-à-go-go-related gene (hERG) potassium channel (human, UniProt Q12809)
# Assay: primary screen, population patch clamp on CHO cells stably expressing hERG; higher = less effect of the substance
# 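Also: peak tail current of the secondary pulse compared with the same well before compound.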
# human ether-à-go-go-related gene (hERG) potassium channel, sequence (Q12809 whole entry, looked up): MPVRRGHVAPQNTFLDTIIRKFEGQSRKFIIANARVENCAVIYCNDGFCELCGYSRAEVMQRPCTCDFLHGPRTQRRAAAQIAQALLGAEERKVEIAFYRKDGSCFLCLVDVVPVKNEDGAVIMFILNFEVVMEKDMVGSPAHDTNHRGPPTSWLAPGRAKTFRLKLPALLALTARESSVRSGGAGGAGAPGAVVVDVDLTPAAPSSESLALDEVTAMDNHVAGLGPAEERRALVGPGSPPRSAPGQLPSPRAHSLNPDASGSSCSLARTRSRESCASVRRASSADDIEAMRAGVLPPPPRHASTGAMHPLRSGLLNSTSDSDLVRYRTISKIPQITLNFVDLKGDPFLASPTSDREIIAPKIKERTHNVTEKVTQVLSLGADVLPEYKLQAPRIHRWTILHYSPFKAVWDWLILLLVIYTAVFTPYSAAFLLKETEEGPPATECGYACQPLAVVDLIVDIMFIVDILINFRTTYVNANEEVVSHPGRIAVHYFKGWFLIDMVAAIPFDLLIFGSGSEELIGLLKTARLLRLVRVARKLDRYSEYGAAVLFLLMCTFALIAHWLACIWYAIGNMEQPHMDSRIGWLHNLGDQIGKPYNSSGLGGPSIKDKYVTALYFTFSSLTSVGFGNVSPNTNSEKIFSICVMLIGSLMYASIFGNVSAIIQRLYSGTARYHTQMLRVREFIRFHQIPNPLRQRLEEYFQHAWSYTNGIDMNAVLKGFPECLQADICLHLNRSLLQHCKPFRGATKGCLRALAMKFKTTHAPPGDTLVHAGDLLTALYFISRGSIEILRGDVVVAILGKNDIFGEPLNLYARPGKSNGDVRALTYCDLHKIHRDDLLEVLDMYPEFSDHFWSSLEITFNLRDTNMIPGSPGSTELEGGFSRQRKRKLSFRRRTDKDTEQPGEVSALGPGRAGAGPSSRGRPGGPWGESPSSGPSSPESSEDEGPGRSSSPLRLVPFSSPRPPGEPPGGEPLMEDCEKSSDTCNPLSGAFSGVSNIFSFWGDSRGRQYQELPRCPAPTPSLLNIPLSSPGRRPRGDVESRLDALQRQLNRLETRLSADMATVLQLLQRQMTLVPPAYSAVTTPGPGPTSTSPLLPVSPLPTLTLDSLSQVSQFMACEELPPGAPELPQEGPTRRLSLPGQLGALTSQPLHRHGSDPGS
row,Compound,"hERG current change (%, negative = inhibition) at 10uM"
1,COc1ccccc1NS(=O)(=O)c1ccc2oc(=S)[nH]c2c1,2.14%
2,O=C(CSc1ncccn1)Nc1ncc(C(F)(F)F)cc1Cl,47.2%
3,Cc1ccc(N2C(=O)NC(=O)/C(=C\c3cccn3C(C)(C)C)C2=O)cc1,24.5%
4,O=C(CC1NCCc2ccccc21)Nc1ccc(Oc2ccccc2)cc1 (stereo not drawn),-15%
5,CC1CC(C)CN(C(=O)c2cc(S(=O)(=O)N3CCCCC3)ccc2Cl)C1 (stereo not drawn),-37.7%
6,O=C(OC(C(=O)Nc1ccc([N+](=O)[O-])cc1Br)c1ccccc1)c1ccccc1 (stereo not drawn),5.91%
7,O=C(CSc1nc2ccccc2c(=O)n1CC1CCCO1)NCc1ccc2c(c1)OCO2 (stereo not drawn),-30.2%
8,O=C(OCCN1C(=O)c2ccccc2C1=O)c1cc2ccccc2o1,1.62%
9,COc1cccc(C(c2c(O)nc(SC)n(C)c2=O)c2c(O)nc(SC)n(C)c2=O)c1,0.717%
10,CCN1C(=O)[C@H]2[C@@H](c3ccc(C)cc3)N3C(=O)N(c4ccc(C(F)(F)F)cc4)C(=O)[C@@]3(Cc3ccccc3)[C@H]2C1=O,16.3%
11,COc1ccc(-c2ccoc2)cc1[C@H]1[C@H]2C=CC[C@@H](C)[C@@H]2C(=O)N1Cc1ccccc1,1.85%
12,CCOc1ccc(CN2CCN(C(=O)c3ccccc3)CC2)cc1,-39.5%
13,COC(=O)C1CCN(C(=O)COC(=O)Cc2c[nH]c3ccccc23)CC1,3.1%
14,O=C(CCCSc1nnc(-c2cccs2)n1CC1CCCO1)c1ccccc1 (stereo not drawn),-65.1%
15,Nc1cccc(C(=O)Nc2ccco2)c1,-2.33%
16,CCn1cc(C(=O)N2CCc3ccccc32)c(=O)c2cc(S(=O)(=O)N3CC(C)CC(C)C3)ccc21 (stereo not drawn),-43.8%
17,CN(CC(=O)NCCC1=CCCCC1)S(=O)(=O)c1ccc2c(c1)c(=O)n(C)c(=O)n2C,-64.9%
18,CC(=O)c1ccc(OCC(C)C)c(CC(C(N)=O)C(N)=O)c1,19.2%
19,COc1ccc(OCC2CNC(=O)O2)cc1 (stereo not drawn),-26.2%
20,CCOc1ccc(C(C)(N)C(=O)O)cc1 (stereo not drawn),-2.39%
21,CCCn1c2c(c(O)c(C(=O)NCc3ccccc3)c1=O)CCCC2,17%
22,COc1ccc(Nc2nc(N3CCN(C)CC3)nc3ccccc23)c(OC)c1,-75.4%
23,CCOC(=O)C1CCN(C(=O)c2ccc(Cl)c(S(=O)(=O)N3CCOCC3)c2)CC1,-32.4%
24,C/C(=N\OCC(=O)NCC(F)(F)F)c1cc2ccccc2o1,-1.58%
25,COc1ccc(C)cc1NC(=O)CSc1nnc(-c2ccccn2)n1Cc1ccco1,-15.8%
26,Cc1cc(Br)ccc1OCCN1CC(C)OC(C)C1.O=C(O)C(=O)O (stereo not drawn),-17.8%
27,O=C(NCc1ccc(Cl)cc1)c1cccc2c1C(=O)N(CC1CCCO1)C2 (stereo not drawn),-70.8%

row,Compound,"hERG current change (%, negative = inhibition) at 10uM"
1,N#Cc1ccc(S(=O)(=O)N2CCN(c3ncccn3)CC2)cc1,-17.9%
2,COc1ccc(CCNC(=O)c2c[nH]c3ccccc3c2=O)cc1OC,-1.95%
3,CCN(CC)c1ccc(CNCCc2ccccc2F)cc1.Cl,-5.46%
4,CC(=O)NCCc1ccc(S(=O)(=O)NCc2ccc3c(c2)OCO3)cc1,2.45%
5,COc1cc(OC)c2nc(C)c3c(c2c1)N(c1ccc(O)cc1)CC3,-72.1%
6,CCOC(=O)c1cc(NCc2cccs2)ccc1N1CCOCC1,-3.79%
7,CC1Cc2ccccc2N1S(=O)(=O)c1cccc(C(=O)Nc2cccnc2)c1 (stereo not drawn),-60.2%
8,Cc1cc(N/N=C/c2c(O)ccc3ccccc23)nc(-c2ccccc2O)n1,-3.98%
9,O=C(NCCNc1ccnc2cc(Cl)ccc12)c1ccccc1F,-66.4%
10,CC(C)CNC(=O)C1CCN(Cc2ccc(OCc3ccccc3)cc2)CC1.O=C(O)C(=O)O,-77.1%
11,CCn1c(SCc2ccc(Cl)c(Cl)c2)nnc1C(C)NC(=O)c1ccc(OC)cc1 (stereo not drawn),10%
12,COc1cc2c3nnc(-c4ccc(F)cc4)c-3cn(Cc3ccc(F)cc3)c2cc1OC,-28.5%
13,COCC(=O)Nc1c(C(=O)N2CCCC2)oc2ccccc12,1.46%
14,CCOc1ccc(NC(=O)COc2ccc3c(c2)OCO3)cc1,1.04%
15,CCN(CC)CCCNc1nc(-c2ccccc2)nc2ccccc12.Cl,-61.4%
16,O=C(NC1CCN(C(=S)Nc2ccccc2Cl)CC1)C1CCCCC1,14%
17,c1ccc(-c2c(-c3ccccc3)n(Cc3ccco3)c3ncnc(NCCCn4ccnc4)c23)cc1,-71.6%
18,CCOc1ccc(OCC(O)CN2CCc3ccccc3C2)cc1.Cl (stereo not drawn),-66.3%
19,O=C(NC1CCN(Cc2cccc([N+](=O)[O-])c2)CC1)c1ccccc1,-53.7%
20,O=S(=O)(Cc1ccccc1)N1CCN(Cc2ccc(F)cc2Cl)CC1,4.56%
21,C[C@H]1CN=C(Nc2ccccc2)N1CC1CCCCC1,0.474%
22,O=C1CN(C(=O)/C=C/c2ccccc2F)c2ccccc2N1,-2.56%
23,CC1(C)S[C@@H]2[C@H](NC(=O)COc3ccccc3)C(=O)N2C1C(=O)OCc1ccccc1 (stereo partly drawn),-48.1%
24,COc1cc(NC(C)=O)c2ncccc2c1[N+](=O)[O-],-5.4%
25,CN(C)S(=O)(=O)c1cc(S(=O)(=O)N(C)C)c(Cl)cc1N,-8.31%
26,CN(Cc1ccccn1)C(=O)C1CCC(=O)N(Cc2cccc(C(F)(F)F)c2)C1 (stereo not drawn),-15.7%
27,O=C1C2=C(C(c3ccccc3)=NCCN2)C(c2cccc([N+](=O)[O-])c2)N1c1ccccc1 (stereo not drawn),-21.3%
